Reference: PubChem BioAssay (NCATS)
Results filed as inconclusive are left out. The source made the active and inactive calls. Unless noted, calls follow the shape of the dose curve; as a rule, active = well fitted curve in the direction sought with a large enough effect; inconclusive = small, poorly fitted or top-dose-only effect, or another doubt; inactive = no such curve, though single readings can be large; an effect the other way counts as inactive or inconclusive.

Legend:
[1] = system: ATS95; assay: qHTS profiling for inhibitors of Plasmodium falciparum proliferation (AID 504749); also: nearly all actives have a fitted effect of over 60% in size; settings: P. falciparum in erythrocytes, SYBR Green DNA, 72 h; series mostly up to 28.7 µM
How it was run: (§1)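 Infected RBCs, 0.3% parasitemia/2.5% Hct final; cpd 72 h, 37 C, 5% CO2; lysis buffer with saponin/triton/SYBR Green I, o/n RT dark; FI 485/535; norm. to artemisinin (0.29 uM) and DMSO.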

[2] = system: CP215; assay: as above; settings: P. falciparum in erythrocytes, SYBR Green DNA, 72 h; series mostly up to 28.7 µM
How it was run: as §1

[3] = system: CP315; assay: as above; settings: P. falciparum in erythrocytes, SYBR Green DNA, 72 h; series mostly up to 28.7 µM
How it was run: as §1

[4] = biological target: Guanine nucleotide-binding protein G(i) subunit alpha-1 (Homo sapiens) (UniProt P63096); assay: qHTS Assay for Inhibitors of RGS12 GoLoco Motif Activity (Green Fluorophore) (AID 879);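 also: negative values mean loss of peptide binding seen as reduced polarization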
How it was run: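 Fluorescence polarization assay: 50 nM Gαi1 with 10 nM FITC-labeled RGS12 GoLoco peptide in 10 mM Tris pH 7.5, 150 mM NaCl, 0.1 mM GDP, 0.05% NP40, 10 min at room temperature with compound.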

[5] = qHTS Assay for Identification of Small Molecule Agonists for Thrombopoietin (TPO) Signaling Pathway (AID 917)
How it was run: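 IL-3-dependent murine pro-B Ba/F3 cells, stably transfected with human TPO receptor and GpIIb-promoter luciferase, are incubated 24 hrs at 37 C with test compound and 26 pM TPO; luciferase signal is read after 10 min at room temperature.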

[6] = biological target: Muscarinic acetylcholine receptor M1 (Rattus norvegicus) (UniProt P08482); assay: qHTS Assay for Antagonists of Acetylcholine Muscarinic M1 Receptor: Kinetic Measurement of Intracellular Calcium Response (AID 943);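 also: Fluo-4 calcium signal as peak divided by basal fluorescence over 4 min; nearly all actives have a fitted effect of over 75% in size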
How it was run: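 Rat M1-CHO cells, 2000/well, overnight → Fluo-4 no-wash dye with probenecid, 1 h 37C → compound 10 min, room temp → basal read 6 s → carbachol EC80 (100 nM) → 4 min kinetic read; peak/basal.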

[7] = biological target: Muscarinic acetylcholine receptor M1 (Rattus norvegicus) (UniProt P08482); assay: qHTS Assay for Antagonists of Acetylcholine Muscarinic M1 Receptor: Measurement of IP-One Response (AID 944); also: nearly all actives have a fitted effect of over 75% in size
How it was run: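 M1-CHO (rat), 2000 cells/well, overnight recovery; cpd 10 min; carbachol EC80 (200 nM), 30 min, HEPES buffer + 50 mM LiCl pH 7.4; IP-One HTRF, Ex 337, Em 620/665 nm.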

[8] = biological target: Pyruvate kinase (Leishmania mexicana) (UniProt Q27686); assay: qHTS Validation Assay for Inhibitors of Leishmania Mexicana Pyruvate Kinase (AID 945)
How it was run: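 Luminescent ATP detection (PKLight) after a 1 h room-temperature reaction of 0.2 nM LmPYK E451W mutant with 0.5 mM PEP and 0.1 mM ADP at pH 7.2. Activity is normalized to DMSO-only control wells.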

[9] = biological target: Pyruvate kinase PKM (Homo sapiens) (UniProt P14618); assay: qHTS Assay for Activators of Human Muscle Pyruvate Kinase (AID 954; active = well fitted curve in the direction sought with a large enough effect, not every such curve was filed as active)
How it was run: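 Purified human PKM2 (0.1 nM) with 0.5 mM PEP (Km) and 0.1 mM ADP in 50 mM imidazole pH 7.2, KCl, MgCl2, 1 h at room temperature; ATP formed read by coupled luciferase luminescence. Normalized to no-enzyme/110 uM thiadiazolimine inhibition; 0.3 nM enzyme column for activation.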

[10] = biological target: Alpha-galactosidase A (Homo sapiens) (UniProt P06280); assay: Counterscreen for Glucocerebrosidase Inhibitors: qHTS Assay for Human alpha-Galactosidase at pH 4.5 (AID 992)
How it was run: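 Human enzyme (2 nM) with 80 uM 4-methylumbelliferyl alpha-D-galactopyranoside in 50 mM citric acid, 0.005% Tween-20, pH 4.5, 20 min at room temperature. Compounds 0.7 nM–77 uM; fluorescence Ex 365/Em 440 after pH 10 stop; AC50 from Hill fits.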

[11] = biological target: alpha-glucosidase (Oryza sativa, rice) (UniProt Q653V4); assay: Counterscreen for Glucocerebrosidase Inhibitors: qHTS Assay for Rice alpha-Glucosidase at pH 5.0 (AID 997)
How it was run: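 Rice alpha-glucosidase (4 nM final) with 400 uM 4-methylumbelliferyl-alpha-D-glucopyranoside in citrate buffer pH 5.0, 20 min at room temperature, stopped at pH 10; fluorescence 365/440 nm, compounds 0.7 nM–77 uM, AC50 from Hill fits.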

Measured: Potency

Sequence of Muscarinic acetylcholine receptor M1 (Rattus norvegicus) (P08482 whole entry, looked up): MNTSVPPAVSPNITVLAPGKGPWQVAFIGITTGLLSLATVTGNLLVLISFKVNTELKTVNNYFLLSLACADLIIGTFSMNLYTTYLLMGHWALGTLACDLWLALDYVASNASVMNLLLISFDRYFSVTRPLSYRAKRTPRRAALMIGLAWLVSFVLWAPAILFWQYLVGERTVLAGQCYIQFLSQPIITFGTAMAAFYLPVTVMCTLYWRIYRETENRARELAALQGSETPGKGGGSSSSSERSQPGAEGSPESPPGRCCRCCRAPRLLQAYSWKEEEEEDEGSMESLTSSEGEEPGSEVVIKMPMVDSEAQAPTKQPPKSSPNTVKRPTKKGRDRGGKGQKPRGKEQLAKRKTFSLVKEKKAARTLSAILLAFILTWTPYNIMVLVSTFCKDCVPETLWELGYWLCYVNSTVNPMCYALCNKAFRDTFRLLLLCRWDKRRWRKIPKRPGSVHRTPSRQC
Sequence of Pyruvate kinase PKM (Homo sapiens) (P14618 whole entry, looked up): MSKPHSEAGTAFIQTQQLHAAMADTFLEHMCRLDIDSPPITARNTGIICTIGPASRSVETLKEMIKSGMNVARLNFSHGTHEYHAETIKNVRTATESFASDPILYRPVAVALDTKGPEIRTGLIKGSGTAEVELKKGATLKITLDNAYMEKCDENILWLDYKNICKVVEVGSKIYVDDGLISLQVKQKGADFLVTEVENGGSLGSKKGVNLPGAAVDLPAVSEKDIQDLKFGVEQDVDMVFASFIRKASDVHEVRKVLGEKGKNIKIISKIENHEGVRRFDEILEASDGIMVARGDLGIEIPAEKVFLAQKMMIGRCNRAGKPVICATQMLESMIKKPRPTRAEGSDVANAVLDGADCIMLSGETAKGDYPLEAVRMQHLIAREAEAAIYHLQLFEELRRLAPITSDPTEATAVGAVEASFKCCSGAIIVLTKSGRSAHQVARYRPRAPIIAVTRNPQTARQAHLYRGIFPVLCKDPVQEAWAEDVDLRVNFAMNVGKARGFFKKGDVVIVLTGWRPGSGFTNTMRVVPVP
Sequence of Alpha-galactosidase A (Homo sapiens) (P06280 whole entry, looked up): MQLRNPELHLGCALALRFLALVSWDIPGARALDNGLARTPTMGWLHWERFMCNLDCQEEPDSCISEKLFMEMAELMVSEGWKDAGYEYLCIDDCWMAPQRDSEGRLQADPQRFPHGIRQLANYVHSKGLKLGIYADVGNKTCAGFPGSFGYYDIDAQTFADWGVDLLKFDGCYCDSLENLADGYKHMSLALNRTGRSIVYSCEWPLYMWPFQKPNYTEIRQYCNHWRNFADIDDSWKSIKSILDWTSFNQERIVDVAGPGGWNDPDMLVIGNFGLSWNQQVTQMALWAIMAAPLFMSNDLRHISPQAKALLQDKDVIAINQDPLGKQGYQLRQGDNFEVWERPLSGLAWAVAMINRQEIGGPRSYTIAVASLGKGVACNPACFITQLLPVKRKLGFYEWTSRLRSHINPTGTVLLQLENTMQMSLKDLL
Sequence of Guanine nucleotide-binding protein G(i) subunit alpha-1 (Homo sapiens) (P63096 whole entry, looked up): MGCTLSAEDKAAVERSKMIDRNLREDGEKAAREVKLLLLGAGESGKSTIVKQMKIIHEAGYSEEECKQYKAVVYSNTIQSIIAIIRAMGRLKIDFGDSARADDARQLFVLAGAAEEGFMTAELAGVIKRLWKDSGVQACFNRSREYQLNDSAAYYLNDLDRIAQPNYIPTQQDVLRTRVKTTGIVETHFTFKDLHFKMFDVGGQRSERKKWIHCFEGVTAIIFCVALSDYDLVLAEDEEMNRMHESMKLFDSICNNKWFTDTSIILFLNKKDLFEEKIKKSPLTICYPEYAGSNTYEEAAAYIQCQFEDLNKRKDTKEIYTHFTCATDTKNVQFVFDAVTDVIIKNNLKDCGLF
Sequence of Pyruvate kinase (Leishmania mexicana) (Q27686 2-499 E452W): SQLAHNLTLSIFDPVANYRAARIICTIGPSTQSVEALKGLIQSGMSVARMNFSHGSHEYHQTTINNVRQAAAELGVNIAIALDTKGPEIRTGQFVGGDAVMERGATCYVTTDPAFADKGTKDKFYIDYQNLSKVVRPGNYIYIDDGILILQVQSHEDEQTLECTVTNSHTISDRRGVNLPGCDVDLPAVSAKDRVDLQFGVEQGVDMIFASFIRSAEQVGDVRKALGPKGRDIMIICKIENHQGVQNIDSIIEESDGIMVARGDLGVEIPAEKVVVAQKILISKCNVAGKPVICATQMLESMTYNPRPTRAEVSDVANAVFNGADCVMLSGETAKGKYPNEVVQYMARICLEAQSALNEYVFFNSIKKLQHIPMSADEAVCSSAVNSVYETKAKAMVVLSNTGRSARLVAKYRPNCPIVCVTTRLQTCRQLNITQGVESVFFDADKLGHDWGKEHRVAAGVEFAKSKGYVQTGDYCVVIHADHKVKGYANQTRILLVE

CC1(C)S[C@@H]2[C@H](NC(=O)Cc3ccccc3)C(=O)N2[C@@H]1C(=O)O
inactive: [1] | [2] | [3]

Cc1onc(-c2c(F)cccc2Cl)c1C(=O)N[C@@H]1C(=O)N2[C@H]1SC(C)(C)[C@H]2C(=O)O
inactive: [1] | [2]

C[C@H](Oc1ccc(Oc2cnc3ccc(Cl)cc3n2)cc1)C(=O)O
inactive: [4] | [5] | [6] | [7] | [8] | [9] | [10] | [11]

C[C@H](CCC(=O)O)[C@H]1CC[C@@H]2[C@H]3[C@@H](C[C@@H](O)[C@]21C)[C@]1(C)CC[C@H](O)C[C@@H]1C[C@@H]3O
inactive: [3]
